Compound activity deposited in PubChem BioAssay by National Center for Advancing Translational Sciences (NCATS).
DT40 TDP1 no CPT: qHTS for Inhibitors of human tyrosyl-DNA phosphodiesterase 1 (TDP1): qHTS in cells in absence of CPT. AID 686978, 2013. DT40 Tdp1-/- hTDP1 cells, no CPT, ATP luminescence, 48 h. 15% of 420,000 active. Potency, µM (doses to about 46.2 µM), for the others: at the highest dose activity change, negative = growth inhibition, hits mostly inhibitors; also: potency is read from the fitted curve at half-maximal effect; % is scaled to controls: 0 for no effect and ±100 for the full control effect; nearly all actives have a fitted effect of over 55% in size
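DT40 Tdp1-/-;hTDP1 cells, no CPT (DMSO vehicle only), 400 cells/well; compounds pin-transferred; ≥48 hr, 37 °C; CellTiter-Glo 30 min RT dark, luminescence read.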
DT40 TDP1 CPT: growth inhibition of DT40 Tdp1-/-;hTDP1 cells with camptothecin (screen for TDP1 inhibitors) | chicken DT40 Tdp1-/-;hTDP1 cells + 20 nM CPT, ATP luminescence, 48 h | Potency, µM (series often up to 46.2 µM), without a hit: at the top dose activity change, negative = growth inhibition, actives largely listed as inhibitors | 12% of 420,000 active; also: potency is read from the fitted curve at half-maximal effect; % is scaled to controls: 0 for no effect and ±100 for the full control effect; nearly all actives have a fitted effect of over 55% in size
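Chicken DT40 Tdp1-/- cells stably complemented with human TDP1 were seeded at 400 cells/well in medium containing 20 nM camptothecin, exposed to pin-transferred compounds, and grown at 37 °C for at least 48 hr. Viability was read as ATP luminescence.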
ASM inhibitor: human S-ASM enzyme inhibition. Potency, µM (highest dose often 57.5 µM), without a hit: at the top dose activity change, negative = inhibition, most hits filed as inhibitors. P17405. placental ASM, HMU-PC fluorogenic substrate, 60 min. 0.006% of 340,000 active. AID 504937; also: potency is read from the fitted curve at half-maximal effect
Target sequence (P17405 47-631 limits assumed): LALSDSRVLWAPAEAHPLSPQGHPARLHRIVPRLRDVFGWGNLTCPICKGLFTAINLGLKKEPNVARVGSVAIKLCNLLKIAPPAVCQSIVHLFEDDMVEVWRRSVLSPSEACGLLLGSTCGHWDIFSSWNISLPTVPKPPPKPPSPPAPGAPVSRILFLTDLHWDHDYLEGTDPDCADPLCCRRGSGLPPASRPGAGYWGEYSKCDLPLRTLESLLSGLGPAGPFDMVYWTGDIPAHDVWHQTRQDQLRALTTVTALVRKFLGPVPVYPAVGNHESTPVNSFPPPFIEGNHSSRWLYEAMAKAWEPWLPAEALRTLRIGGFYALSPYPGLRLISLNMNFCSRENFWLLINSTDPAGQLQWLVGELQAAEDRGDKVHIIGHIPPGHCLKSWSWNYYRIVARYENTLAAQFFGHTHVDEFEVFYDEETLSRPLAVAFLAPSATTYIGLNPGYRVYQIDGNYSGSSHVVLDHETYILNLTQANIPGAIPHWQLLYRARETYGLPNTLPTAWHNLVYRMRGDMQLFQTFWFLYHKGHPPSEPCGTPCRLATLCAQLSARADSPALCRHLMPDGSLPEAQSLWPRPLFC
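Human placenta-derived ASM preincubated with compound 10 min at room temperature, then reacted with 9 uM (final) fluorogenic HMU-PC substrate for 60 min at 37 C. Stop solution raises pH to 10; fluorescence read at Ex 386/Em 447 nm.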
HepG2 tox: kills HepG2 cells in TGF-b inhibitor counter-screen | HepG2 CAGA-GFP viability, ATP luminescence, 18 h | Potency, µM (top dose mostly 46.1 µM), without a hit: at the top dose activity change, negative = cytotoxicity, most hits filed as cytotoxic | 0.76% of 410,000 active; also: potency is read from the fitted curve at half-maximal effect
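HepG2 CAGA-GFP cells (1000/well, DMEM with 1% FBS) received compound, then TGF-beta at 500 pg/mL final, and were incubated 18 hours at 37 degrees C. Viability was read by CellTiter-Glo luminescence. Media-only wells were set as complete cell-killing and DMSO as no toxicity.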
IL-1B inflam inh: inflammasome signaling inhibition, IL-1 beta readout; THP-1 LPS/ATP IL-1B secretion, AlphaLISA, 16 h; active compounds read low; 4.7% of 360,000 active; activity change, % at 57.5 µM; in the data active = activity change below about -50%; inconclusive = mostly about -30% to -49%; also: % is scaled to controls: 0 for no effect and ±100 for the full control effect
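Secreted IL-1B measured by AlphaLISA bead assay after 16 h compound exposure of THP-1 cells; compounds (final up to 57.5 uM) added 1 h before LPS (250 ng/mL) and ATP (1.25 mM) stimulation; lower signal means less secretion.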
TGFb inhibitor: TGF-b pathway inhibition. HepG2 CAGA-GFP TGF-b/SMAD3 reporter, GFP fluorescence, 18 h; TGF-beta stimulated, 500 pg/mL final. Potency, µM (series often up to 46.1 µM), inactives show at the highest dose activity, negative = inhibition, usual class: inhibitors. 1.2% of 410,000 active. AID 588855; also: potency is read from the fitted curve at half-maximal effect; % is scaled to controls: 0 for no effect and ±100 for the full control effect; nearly all actives have a fitted effect of over 65% in size
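First, reporter cells (HEPG2 CAGA-GFP) rested 2 h at 37 degrees C. Next, compounds were pinned in and TGF-beta added to 500 pg/mL final. After 18 h, GFP was imaged per cell and summed per well.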
* = called active by the depositor. Sampled rows, rich in hits. Any-hit rate of the full collection: about 19%. Unless noted, calls follow the shape of the dose curve; as a rule, active = well fitted curve in the direction sought with a large enough effect; inconclusive = small, poorly fitted or top-dose-only effect, or another doubt; inactive = no such curve, though single readings can be large; an effect the other way counts as inactive or inconclusive.

What do the screens show for `CCOC(=O)[C@]12CCCC=C1N(CCc1ccc(OC)c(OC)c1)C(=O)[C@H](CC(=O)NCCCCc1ccccc1)C2`?
DT40 TDP1 no CPT: 16µM*; DT40 TDP1 CPT: inconclusive; IL-1B inflam inh: -57*

How did COc1ccccc1-c1cncnc1NCc1cccs1 do in these assays?
DT40 TDP1 no CPT: -24%; DT40 TDP1 CPT: -2%

Results for CCC(=O)N1CCC1(C)C(=O)NCc1ccccc1SC (stereo not drawn) ?
DT40 TDP1 no CPT: -14%; DT40 TDP1 CPT: -13%; HepG2 tox: -11%; IL-1B inflam inh: -4; TGFb inhibitor: 10%

What do the screens show for `Cn1c(=O)n(C)c2cc(N3CCCCC3)c(NC(=O)c3cccc(Cl)c3)cc21`?
DT40 TDP1 no CPT: -25%; DT40 TDP1 CPT: inconclusive; ASM inhibitor: -1%; HepG2 tox: -5%; IL-1B inflam inh: 36; TGFb inhibitor: 6%

Results for Cc1cc2nc(-c3ccc(SCc4ccc(C#N)cc4)nc3)[nH]c2cc1C ?
DT40 TDP1 no CPT: 23µM*; DT40 TDP1 CPT: inconclusive; ASM inhibitor: -1%; HepG2 tox: -47%; IL-1B inflam inh: -12; TGFb inhibitor: -25%

Results for Cc1cc(C)cc(NC(=O)COC(=O)CCCC2=NS(=O)(=O)c3ccccc3N2)c1 ?
DT40 TDP1 no CPT: 10%; DT40 TDP1 CPT: 1%; ASM inhibitor: 0%; HepG2 tox: -15%; IL-1B inflam inh: -5; TGFb inhibitor: -3%

What do the screens show for `COc1ccc(/C=N/NC(=O)c2cc(-c3ccccc3)nc3ccccc23)cc1O`?
DT40 TDP1 no CPT: 1.3µM*; DT40 TDP1 CPT: 10µM*; ASM inhibitor: -3%; HepG2 tox: -31%; IL-1B inflam inh: 40; TGFb inhibitor: 0%

What do the screens show for `COc1cc(-c2nc3sccn3c2Nc2cccc(C)c2)ccc1O`?
DT40 TDP1 no CPT: 16µM*; DT40 TDP1 CPT: inconclusive; HepG2 tox: -26%; TGFb inhibitor: -17%

What do the screens show for `COc1ccc([C@H]2CC(=O)C=C(c3ccc(C(F)(F)F)c(C(F)(F)F)c3)C2)cc1OC`?
DT40 TDP1 no CPT: inconclusive; DT40 TDP1 CPT: inconclusive; ASM inhibitor: -2%; HepG2 tox: 2%; IL-1B inflam inh: -78*; TGFb inhibitor: -1%

How did CCc1ccc(NC(=O)COc2ccc(Br)cn2)cc1 do in these assays?
DT40 TDP1 no CPT: 4%; DT40 TDP1 CPT: -8%; ASM inhibitor: 2%; HepG2 tox: -7%; IL-1B inflam inh: -6; TGFb inhibitor: 2%

How did CCOCCn1ccc2c(OCC(=O)Nc3ccccc3F)cccc2c1=O do in these assays?
DT40 TDP1 no CPT: inconclusive; DT40 TDP1 CPT: inconclusive; ASM inhibitor: 4%; HepG2 tox: -15%; IL-1B inflam inh: -3; TGFb inhibitor: -2%

How did O=C(COc1ccc(Cl)cc1)NCc1nnc(SCC(=O)Nc2ccc(F)cc2F)o1 do in these assays?
DT40 TDP1 no CPT: 6%; DT40 TDP1 CPT: 13µM*; ASM inhibitor: -4%; HepG2 tox: -6%; IL-1B inflam inh: -8; TGFb inhibitor: 3%

What do the screens show for `C=CC[C@@H](CC(=O)N(CCO)Cc1ccccc1)C(=O)N[C@H](COC(=O)[C@@H](CC=C)Cc1ccc(F)cc1)c1ccccc1`?
DT40 TDP1 no CPT: 13µM*; DT40 TDP1 CPT: 15µM*; ASM inhibitor: -4%; HepG2 tox: -26%; IL-1B inflam inh: inconclusive; TGFb inhibitor: inconclusive

How did COc1cc(=O)n2c(c1C(=O)NCc1ccco1)CCN(Cc1c(F)cccc1F)CC2 do in these assays?
DT40 TDP1 no CPT: -7%; DT40 TDP1 CPT: -7%

How did COC(=O)c1cnc(Oc2ccc(NC(=O)NC(=O)c3c(F)cccc3Cl)cc2)cc1C(F)(F)F do in these assays?
DT40 TDP1 no CPT: 4.1µM*; DT40 TDP1 CPT: 3.3µM*; ASM inhibitor: 0%; HepG2 tox: -21%; IL-1B inflam inh: 65; TGFb inhibitor: 4%

Results for O=C(CCN1C(=O)/C(=C\c2ccccc2)SC1=S)N1CCOCC1 ?
DT40 TDP1 no CPT: 10µM*; DT40 TDP1 CPT: 8.2µM*; ASM inhibitor: -26%; HepG2 tox: -1%; IL-1B inflam inh: -63*; TGFb inhibitor: 1%

Results for Cc1ccc(Nc2ccc(N3CCN(C(=O)c4ccc([N+](=O)[O-])cc4)CC3)nn2)cc1 ?
DT40 TDP1 no CPT: 23µM*; DT40 TDP1 CPT: inconclusive; HepG2 tox: 0%; TGFb inhibitor: inconclusive

How did Cc1c(CCCl)c(Cl)n2c(nc3ccccc32)c1C#N do in these assays?
DT40 TDP1 no CPT: 0.65µM*; DT40 TDP1 CPT: 0.92µM*; ASM inhibitor: 54%; HepG2 tox: -21%; IL-1B inflam inh: -113*; TGFb inhibitor: inconclusive

How did C[C@@H](NC(=O)c1nc[nH]c1C(=O)NCc1ccc(CNC(=O)OC(C)(C)C)cc1)c1ccccc1 do in these assays?
DT40 TDP1 no CPT: 23µM*; DT40 TDP1 CPT: inconclusive; ASM inhibitor: -6%; HepG2 tox: -7%; IL-1B inflam inh: -16; TGFb inhibitor: inconclusive

How did Cc1ccc(C(=O)NNC(=O)c2ccoc2C)s1 do in these assays?
DT40 TDP1 no CPT: -11%; DT40 TDP1 CPT: inconclusive; ASM inhibitor: 3%; HepG2 tox: -14%; IL-1B inflam inh: 2; TGFb inhibitor: 0%

Results for Cc1ccc(-n2[nH]c(C)c(/C=N/n3c(C)nc4ccccc4c3=O)c2=O)cc1 ?
DT40 TDP1 no CPT: 23µM*; DT40 TDP1 CPT: 6.5µM*; ASM inhibitor: 0%; HepG2 tox: 6.3µM*; IL-1B inflam inh: 37; TGFb inhibitor: 3%

How did CCn1cc(CNCc2cn[nH]c2-c2cc3ccccc3o2)cn1 do in these assays?
DT40 TDP1 no CPT: 23µM*; DT40 TDP1 CPT: 18µM*; ASM inhibitor: 0%; HepG2 tox: 4%; IL-1B inflam inh: 8; TGFb inhibitor: 2%

How did Cc1ccc(S(=O)(=O)c2cn(CC(=O)Nc3ccc4c(c3)OCO4)c3ccccc3c2=O)cc1 do in these assays?
DT40 TDP1 no CPT: inconclusive; DT40 TDP1 CPT: 0%; HepG2 tox: -13%; TGFb inhibitor: inconclusive

How did COc1ccc2c(=O)c(OC)c(-c3ccccc3)oc2c1 do in these assays?
DT40 TDP1 no CPT: 7.3µM*; DT40 TDP1 CPT: inconclusive
